Screening results (PubChem BioAssay)
An excerpt weighted towards active compounds, which were near 7.9% of everything screened.
HT1080-NT tox = kills 2HG-producing HT-1080-NT fibrosarcoma cells; HT-1080-NT fibrosarcoma viability, CellTiter-Glo ATP luminescence, 48 h; Potency, µM (titrated, usually from 46.1 µM), inactives show at the top dose activity, negative = less viability, actives largely listed as cytotoxic; actives 1.6% (n = 360,000);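 note: NT is the 2HG producing partner of a matched IDH1 knockdown line; 0% = DMSO-treated cells and -100% = media-only wells without cells; nearly all actives have a fitted effect of over 55% in size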
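Luminescent CellTiter-Glo readout after 48 hours of compound exposure at 37 degrees C defined viability of HT-1080-NT cells. Activity was normalized to DMSO wells and cell-free media wells; concentration-response curves were fitted and assigned curve classes.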
MCF10A rereplic = inducers of DNA re-replication in MCF 10A breast cells; MCF 10A DNA re-replication, Hoechst nuclear intensity, 48 h; Potency, µM (top dose mostly 46.1 µM), for inactives: top-dose activity, positive = re-replication, hits mostly activators; actives 2.9% (n = 350,000); note: % of control where 0% means no effect; nearly all actives have a fitted effect of over 50% in size
KB-3-1 tox = kills parental KB-3-1 adenocarcinoma cells; KB-3-1 viability, CellTiter-Glo ATP luminescence, 72 h; Potency, µM (doses to about 46.1 µM), most hits filed as cytotoxic; actives 1.4% (n = 400,000); AID 1347075; note: % is set by controls: 0 for no effect and ±100 for the full control effect; nearly all actives have a fitted effect of over 60% in size
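Cytotoxicity measured as CellTiter-Glo luminescence after 72 h at 37 C. Compound titrations were pinned onto drug-naive KB-3-1 parental adenocarcinoma cells grown in DMEM with 10% FBS, and normalized data fitted to concentration-response curves.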
KB-V1 cytotox = KB-V1 MDR subline cytotoxicity. KB-V1 MDR cells viability, CellTiter-Glo, 72 h. Potency, µM (series often up to 46.1 µM), most hits filed as cytotoxic. actives 3.4% (n = 400,000); note: % is set by controls: 0 for no effect and ±100 for the full control effect; nearly all actives have a fitted effect of over 60% in size
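Potencies derive from concentration-effect curves fitted to normalized luminescence (CellTiter-Glo) of KB-V1 cells treated for 72 h at 37 degrees C in phenol-red-free DMEM containing 10% FBS.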
SW480 rereplic = DNA re-replication induction in SW480 cells; SW480 DNA re-replication, Hoechst DNA content imaging, 48 h; actives 1.8% (n = 340,000); Potency, µM (top dose mostly 46.1 µM), for the others: top-dose re-replication activation, most hits filed as activators; note: % of control where 0% means no effect; nearly all actives have a fitted effect of over 55% in size
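Readout is total intensity of Hoechst-stained nuclei, excited at 405 nm and collected at 500-530 nm. Compound treatment lasted 48 hr at 37 C in 5% CO2 before staining.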
HT1080 IDH1KD tx = kills HT-1080 cells with IDH1 knockdown; actives 2% (n = 360,000); Potency, µM (series often up to 46.1 µM), inactives show top-dose activity, negative = toxicity, most hits filed as cytotoxic; HT-1080 IDH1 knockdown viability, ATP luminescence, 48 h; AID 686971;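 note: 0% = DMSO wells and -100% = cell-free medium wells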
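Cytotoxicity counter-line: IDH1KD HT-1080, 48 h, CellTiter-Glo. Curves classed by r2, magnitude and activity.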
The depositor's hits bear a star; i = inactive; ? = inconclusive; / = no result shown; [ ] = another dose, or the depositor's remark. Calls come from the whole dose curve; as a rule, active = well fitted curve in the direction sought with a large enough effect; inconclusive = small, poorly fitted or top-dose-only effect, or another doubt; inactive = no such curve, though single readings can be large; an effect the other way counts as inactive or inconclusive. Potency is the fitted concentration of half-maximal effect.

SMILES	HT1080-NT tox	MCF10A rereplic	KB-3-1 tox	KB-V1 cytotox	SW480 rereplic	HT1080 IDH1KD tx
O=C(Cc1ccc(OCc2ccccn2)cc1)NO	/	/	i	i	/	/
CCOC(=O)C1CCCN(C(=O)C2CCN(S(=O)(=O)c3cccs3)CC2)C1 (configuration not stated)	6.8%	-1.7%	20.6µM*	i	0.5%	15.7%
CCN(CC)c1ccc(NC(=O)COCc2cc(-c3ccc4c(c3)OCO4)on2)c(C)c1	/	/	i	i	/	/
COc1cccc(-c2nnc3n2N=C(C(C)(C)C)CS3)c1	?	?	?	20.6µM*	?	?
Cc1cc(C)c2c3c(sc2n1)C(c1cccc(F)c1)C(C#N)=C(N)O3 (configuration not stated)	12.3%	8.2µM*	i	?	18.4µM*	5.4%
CC(C)OCCCNC(=S)N1CCC(C(=O)c2ccc(F)cc2)CC1	3.1%	/	?	?	/	2.1%
CCC(CC)C(=O)Nc1ccc(C(=O)OCc2cc(=O)n3nc(C4CC4)sc3n2)cc1	/	/	i	?	/	/
COc1ccc(C(=O)Nc2nnc(S(=O)(=O)N3CCN(c4ccc(F)cc4)CC3)s2)cc1	/	/	i	i	/	/
COc1cccc(-c2cnc3c(NC(C)=O)cc(-c4cccc(C(=O)NCCN(C)C)c4)cn23)c1	16.4µM*	/	i	i	/	?
CC(C)n1nnc(-c2ccc(OCc3ccccc3F)cc2)n1	-7.7%	-2.5%	i	i	14.6µM*	-5.4%
CCCN1CCN(CCCNC(=O)c2ccc3c(Cl)c4c(nc3c2)CCCC4)CC1	?	13.4%	i	i	-23.3%	?
O=C(Nc1cccc([N+](=O)[O-])c1)Nc1cccs1	2.0%	0.651µM*	i	i	-9.4%	3.7%
CC(C)Oc1ccc(CN2CCC2(C)C(=O)Nc2ccc3c(c2)OCO3)cc1 (configuration not stated)	-20.3%	/	?	18.4µM*	/	-18.7%
Cc1ccccc1Nc1nn2c(=O)c3ccc(C(=O)NCC(C)c4ccccc4)cc3nc2s1 (configuration not stated)	/	/	i	i	/	/
CCCS(=O)(=O)N1CC(=O)N(c2ccc(C)cc2C)C(C)(C(=O)NC2CCCCCC2)C1 (configuration not stated)	/	/	i	i	/	/
COc1ccc(NC(=O)/C(Cl)=C(/Cl)S(=O)(=O)Cc2ccccc2)cn1	5.8µM*	?	?	?	?	5.17µM*
OC(c1ccc(-c2ccccc2)cc1)c1ncc(-c2ccc(F)cc2)[nH]1 (configuration not stated)	?	/	i	i	/	?
COC(=O)[C@@]1(Cc2ccc(F)cc2)[C@H]2c3cc(C(=O)N4CCCC4)n(Cc4ccc(C)c(F)c4F)c3C[C@H]2CN1C(=O)c1ccccc1	?	/	?	23.1µM*	/	?
O=C(C[n+]1ccc(Cc2ccccc2)cc1)Nc1ccc([N+](=O)[O-])cc1Cl	-3.6%	?	i	i	11.4%	1.0%
Cc1cc(C)cc(Cn2c3ccc(NC(=O)NCCc4cccs4)cc3c(=O)n2C)c1	-21.4%	/	i	i	/	?
CCOc1ccc(-c2csc(NC(=O)CSC3=NC(=O)CN3C(C)=O)n2)c2ccccc12	-4.0%	?	i	i	0.8%	3.8%
CCN(CC)S(=O)(=O)c1ccc(N2CCCC2)c(NC(=O)Cc2ccc(OC)cc2)c1	0.5%	?	i	23.1µM*	9.7%	14.1%
